In PubChem BioAssay (NCATS):
Values joined by “and” are separate entries in the source; they are usually repeats but may differ in a detail not shown here. Equal values may be shown once. Records with an inconclusive call do not appear. Entries that show only a call come without a potency. Active and inactive are the calls of the source. Unless noted, the call rests on the fitted dose curve.

What was measured:
[1] = target: Ubiquitin carboxyl-terminal hydrolase 1 (Homo sapiens) (UniProt O94782); assay: Inhibitors of USP1/UAF1: Pilot qHTS (AID 504865; active means well fitted inhibition curve with a large enough effect; further: nearly all actives have a fitted effect of over 35% in size; further: potency means the concentration at half of the fitted maximal effect)
Procedure, shortened: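 Enzyme-free wells gave the negative control, while test wells held 1nM USP1/UAF1 preincubated with compound for 15 min at room temperature. Ub-Rho at 150nM final started the reaction, and fluorescence at 480/540 nm was recorded kinetically.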

[2] = target: Estrogen receptor (Homo sapiens) (UniProt P03372); assay: qHTS assay for small molecule antagonists of estrogen receptor alpha signaling (AID 588513; active means well fitted curve in the direction sought with a large enough effect in the signal ratio, with a control signal flat, not every such curve was filed as active; the % refers to the signal ratio)
Procedure, shortened: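 Antagonist-mode qHTS in ER-alpha-UAS-bla HEK 293 cells: compound titration, 0.5nM estradiol for 18 h, CCF4 fluorescence, Hill-derived IC50.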

[3] = target: Estrogen receptor (Homo sapiens) (UniProt P03372); assay: qHTS assay for small molecule agonists of estrogen receptor alpha signaling (AID 588514); further: nearly all actives have a fitted effect of over 70% in size; further: potency means the concentration at half of the fitted maximal effect
Procedure, shortened: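 Efficacy is expressed against 20 nM 17-beta-estradiol (100%) and DMSO basal (0%); EC50 from Hill equation. Assay: beta-lactamase reporter in ER-alpha-UAS-bla HEK 293 cells, 18 h compound incubation, CCF4 detection.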

[4] = target: Androgen receptor (Homo sapiens) (UniProt P10275); assay: qHTS assay for small molecule agonists of androgen receptor signaling (AID 588515; active means well fitted curve in the direction sought with a large enough effect in the signal ratio, with a control signal flat; the % refers to the signal ratio); details: AR-UAS-bla HEK293, beta-lactamase ratio, agonist 16 h; stronger effect = higher value
Procedure, shortened: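 Stimulation of an AR-responsive β-lactamase reporter in GripTite HEK293 cells was measured after 16 h compound exposure at 37 °C, via CCF4 fluorescence after 2 h RT. EC50 from Hill fits, normalized to R1881 at 30 nM.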

[5] = target: Glucocorticoid receptor (Homo sapiens) (UniProt P04150); assay: qHTS assay for small molecule agonists of glucocorticoid receptor signaling (AID 588532; active means well fitted curve in the direction sought with a large enough effect in the signal ratio, with a control signal flat; the % refers to the signal ratio); details: HeLa MMTV-bla, beta-lactamase ratio, agonist, 18 h; stronger effect = higher value; percent of dexamethasone control, DMSO zero
Procedure, shortened: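 MMTV-bla HeLa, beta-lactamase reporter; medium with 1% charcoal/dextran-stripped FBS; cpds up to 92 uM, 18 h, 37 C; CCF4 readout 460/530 nm; Hill fit → EC50, efficacy vs 0.1 uM dexamethasone = 100%.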

[6] = target: Peroxisome proliferator-activated receptor gamma (Homo sapiens) (UniProt P37231); assay: qHTS assay for small molecule agonists of peroxisome proliferator-activated receptor gamma signaling (AID 588536; active means well fitted curve in the direction sought with a large enough effect in the signal ratio, with a control signal flat, not every such curve was filed as active; the % refers to the signal ratio)
Procedure, shortened: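 Cells were plated and held 6–6.5 h at 37 C, then compounds were added as a titration series. After a further 16 h, CCF4 dye was loaded for 2 h at room temperature and emission at 460/530 nm recorded.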

[7] = target: Peroxisome proliferator-activated receptor gamma (Homo sapiens) (UniProt P37231); assay: qHTS assay for small molecule antagonists of peroxisome proliferator-activated receptor gamma signaling (AID 588537; active means well fitted inhibition curve with a large enough effect in the signal ratio, with a control signal flat, not every such curve was filed as active; the % refers to the signal ratio;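 further: reporter cells co-stimulated with 50 nM rosiglitazone agonist during compound treatment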)
Procedure, shortened: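 Compounds are tested as concentration series for inhibition of rosiglitazone-driven (50 nM) reporter expression in GeneBLAzer PPAR-gamma-UAS-bla HEK293 cells. After 16 h at 37 C, CCF4 substrate is added for 2 h at room temperature and blue/green fluorescence is measured.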

[8] = target: Vitamin D3 receptor (Homo sapiens) (UniProt P11473); assay: qHTS assay for small molecule agonists of vitamin D receptor signaling (AID 588543)
Procedure, shortened: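 Measured: β-lactamase reporter activity (CCF4, 405 nm excitation, 460/530 nm emission) in HEK293T VDR-UAS-bla cells after 16 h compound exposure at 37 °C. Normalization against 50 nM 1α,25-dihydroxyvitamin D3 and DMSO; Hill-fit EC50.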

[9] = qHTS assay for small molecule agonists of retinoid X receptor alpha signaling (AID 588544); details: HEK293T RXRa-UAS-bla, beta-lactamase reporter, 18 h; 530 nm emission
[10] = target: Retinoic acid receptor RXR-alpha (Homo sapiens) (UniProt P19793); assay: as above
[11] = target: DNA dC->dU-editing enzyme APOBEC-3G (Homo sapiens) (UniProt Q9HC16); assay: qHTS for inhibitors of Vif-A3G interactions: Validation (AID 588379; active means well fitted inhibition curve with a large enough effect)
Procedure, shortened: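 Yellow fluorescence (Ex 488, Em 500-530) of Vif-coexpressing HeLa A3G-eYFP cells, scanned by Acumen cytometer, reports blocked A3G degradation. Cells plated at 700/well overnight at 37 deg C before compound addition, then a further overnight compound incubation at 37 deg C.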

[12] = target: Glucocorticoid receptor (Homo sapiens) (UniProt P04150); assay: qHTS assay for small molecule antagonists of glucocorticoid receptor signaling (AID 588533; active means well fitted inhibition curve with a large enough effect in the signal ratio, with a control signal flat, not every such curve was filed as active; the % refers to the signal ratio;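 further: cells stimulated with 2 nM dexamethasone as agonist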; further: potency means the concentration at half of the fitted maximal effect)
Procedure, shortened: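 Antagonist-mode qHTS: compound titrations added to GRE-bla HeLa cells, then dexamethasone 2 nM final; 18 h, 37 C. CCF4 FRET fluorescence normalized to dexamethasone and DMSO; IC50 from Hill fit.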

[13] = qHTS assay for small molecule antagonists of peroxisome proliferator-activated receptor delta signaling (AID 588535; active means well fitted inhibition curve with a large enough effect in the signal ratio, with a control signal flat, not every such curve was filed as active; the % refers to the signal ratio;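 on max response: cells co-treated with a PPAR-delta agonist as stimulator during compound exposure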); details: HEK293T PPARd-UAS-bla, beta-lactamase FRET ratio, 18 h; 460 nm channel
Procedure, shortened: (§1)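 Inhibition of PPAR-delta response element-driven beta-lactamase expression is measured in HEK293T cells exposed to a compound titration series for 18 hrs at 37 C. Half-maximal inhibition comes from Hill equation fitting.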

[14] = target: Peroxisome proliferator-activated receptor delta (Homo sapiens) (UniProt Q03181); assay: as above
Procedure, shortened: as §1

[15] = target: Bile acid receptor (Homo sapiens) (UniProt Q96RI1); assay: qHTS assay for small molecule antagonists of farnesoid X receptor signaling (AID 588526)
Procedure, shortened: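 Concentration-response titrations were fitted to the Hill equation for half-maximal inhibition and maximal response, with data normalised to 50 uM chenodeoxycholic acid and DMSO control wells. Cells: FXR-UAS-bla HEK293T, dialyzed FBS.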

[16] = target: Androgen receptor (Homo sapiens) (UniProt P10275); assay: qHTS assay for small molecule antagonists of androgen receptor signaling (AID 588516; active means well fitted curve in the direction sought with a large enough effect in the signal ratio, with a control signal flat, not every such curve was filed as active; the % refers to the signal ratio)
Procedure, shortened: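 Compounds tested in titration against 10 nM R1881 in AR-responsive bla reporter HEK 293 cells; CCF4 fluorescence (460/530 nm) after 16 h exposure gave IC50 and efficacy.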

Androgen receptor (Homo sapiens), sequence (P10275 whole entry, looked up): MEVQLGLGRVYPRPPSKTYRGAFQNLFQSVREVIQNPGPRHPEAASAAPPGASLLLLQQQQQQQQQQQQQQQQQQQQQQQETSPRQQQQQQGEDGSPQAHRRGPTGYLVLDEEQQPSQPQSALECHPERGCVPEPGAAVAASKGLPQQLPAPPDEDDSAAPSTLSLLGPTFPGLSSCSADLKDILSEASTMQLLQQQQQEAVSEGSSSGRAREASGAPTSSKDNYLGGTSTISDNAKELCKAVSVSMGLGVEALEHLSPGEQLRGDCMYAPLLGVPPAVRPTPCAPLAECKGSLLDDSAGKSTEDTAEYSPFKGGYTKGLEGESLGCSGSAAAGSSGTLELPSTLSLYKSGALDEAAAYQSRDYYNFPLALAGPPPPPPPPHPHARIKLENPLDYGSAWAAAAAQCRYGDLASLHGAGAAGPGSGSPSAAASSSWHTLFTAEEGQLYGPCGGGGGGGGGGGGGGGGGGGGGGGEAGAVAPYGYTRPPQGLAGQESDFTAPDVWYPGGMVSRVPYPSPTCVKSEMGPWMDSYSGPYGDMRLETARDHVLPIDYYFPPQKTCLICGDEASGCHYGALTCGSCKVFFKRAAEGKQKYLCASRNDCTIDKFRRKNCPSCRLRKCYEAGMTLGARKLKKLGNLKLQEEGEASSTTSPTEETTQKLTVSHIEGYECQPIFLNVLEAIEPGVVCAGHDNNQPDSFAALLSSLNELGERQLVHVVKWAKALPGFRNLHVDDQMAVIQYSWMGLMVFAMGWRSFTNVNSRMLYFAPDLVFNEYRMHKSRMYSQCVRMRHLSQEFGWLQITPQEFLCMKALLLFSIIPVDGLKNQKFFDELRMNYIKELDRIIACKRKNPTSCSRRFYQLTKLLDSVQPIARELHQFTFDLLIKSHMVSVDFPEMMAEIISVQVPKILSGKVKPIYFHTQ
Peroxisome proliferator-activated receptor gamma (Homo sapiens), sequence (P37231 whole entry, looked up): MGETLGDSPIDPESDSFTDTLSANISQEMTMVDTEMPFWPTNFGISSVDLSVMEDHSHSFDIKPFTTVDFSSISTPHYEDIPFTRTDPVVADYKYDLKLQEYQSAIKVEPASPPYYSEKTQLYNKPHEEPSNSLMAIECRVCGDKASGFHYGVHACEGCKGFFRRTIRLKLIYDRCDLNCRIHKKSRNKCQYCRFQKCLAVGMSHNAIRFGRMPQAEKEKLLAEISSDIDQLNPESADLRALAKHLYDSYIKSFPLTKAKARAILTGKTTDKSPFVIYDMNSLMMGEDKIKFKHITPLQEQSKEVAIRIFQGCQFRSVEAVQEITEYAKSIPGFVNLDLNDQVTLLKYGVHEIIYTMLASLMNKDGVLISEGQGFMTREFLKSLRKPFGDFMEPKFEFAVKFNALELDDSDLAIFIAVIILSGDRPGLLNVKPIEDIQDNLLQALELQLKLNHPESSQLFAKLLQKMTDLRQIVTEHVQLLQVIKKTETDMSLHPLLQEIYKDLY
Vitamin D3 receptor (Homo sapiens), sequence (P11473 whole entry, looked up): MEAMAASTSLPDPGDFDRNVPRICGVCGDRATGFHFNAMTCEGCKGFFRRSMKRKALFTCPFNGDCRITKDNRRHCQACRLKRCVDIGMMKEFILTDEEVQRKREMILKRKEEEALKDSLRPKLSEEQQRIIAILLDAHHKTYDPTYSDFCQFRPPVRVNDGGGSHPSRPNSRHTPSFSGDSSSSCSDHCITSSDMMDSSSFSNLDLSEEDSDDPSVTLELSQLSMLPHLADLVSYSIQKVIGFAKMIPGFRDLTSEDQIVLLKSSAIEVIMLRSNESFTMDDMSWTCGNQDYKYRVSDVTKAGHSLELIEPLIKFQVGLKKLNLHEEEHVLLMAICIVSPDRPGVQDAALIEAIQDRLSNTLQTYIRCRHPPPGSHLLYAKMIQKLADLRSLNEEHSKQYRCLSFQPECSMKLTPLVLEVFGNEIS
Retinoic acid receptor RXR-alpha (Homo sapiens), sequence (P19793 whole entry, looked up): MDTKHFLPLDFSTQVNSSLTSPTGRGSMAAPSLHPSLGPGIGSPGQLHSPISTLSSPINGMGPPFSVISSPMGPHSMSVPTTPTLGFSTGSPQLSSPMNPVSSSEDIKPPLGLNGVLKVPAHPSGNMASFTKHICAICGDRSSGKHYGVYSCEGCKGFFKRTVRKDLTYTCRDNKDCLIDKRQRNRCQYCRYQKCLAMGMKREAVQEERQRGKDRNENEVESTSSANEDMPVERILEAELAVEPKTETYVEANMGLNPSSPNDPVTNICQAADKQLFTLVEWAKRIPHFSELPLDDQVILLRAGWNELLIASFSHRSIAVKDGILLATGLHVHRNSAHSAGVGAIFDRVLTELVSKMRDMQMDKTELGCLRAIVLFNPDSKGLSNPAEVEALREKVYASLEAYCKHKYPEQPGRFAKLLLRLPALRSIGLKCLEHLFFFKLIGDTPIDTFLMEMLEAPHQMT
DNA dC->dU-editing enzyme APOBEC-3G (Homo sapiens), sequence (Q9HC16 whole entry, looked up): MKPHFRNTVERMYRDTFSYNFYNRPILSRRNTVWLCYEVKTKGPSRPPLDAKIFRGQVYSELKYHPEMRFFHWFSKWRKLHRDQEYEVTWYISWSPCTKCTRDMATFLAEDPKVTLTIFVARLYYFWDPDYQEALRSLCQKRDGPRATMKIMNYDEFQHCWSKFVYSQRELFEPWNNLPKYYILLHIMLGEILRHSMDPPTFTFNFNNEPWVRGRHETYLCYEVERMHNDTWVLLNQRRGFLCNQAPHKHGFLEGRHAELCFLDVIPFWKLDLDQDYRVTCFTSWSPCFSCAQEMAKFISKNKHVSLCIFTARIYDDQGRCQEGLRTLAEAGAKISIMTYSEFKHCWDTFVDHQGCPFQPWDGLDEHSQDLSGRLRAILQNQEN
Glucocorticoid receptor (Homo sapiens), sequence (P04150 whole entry, looked up): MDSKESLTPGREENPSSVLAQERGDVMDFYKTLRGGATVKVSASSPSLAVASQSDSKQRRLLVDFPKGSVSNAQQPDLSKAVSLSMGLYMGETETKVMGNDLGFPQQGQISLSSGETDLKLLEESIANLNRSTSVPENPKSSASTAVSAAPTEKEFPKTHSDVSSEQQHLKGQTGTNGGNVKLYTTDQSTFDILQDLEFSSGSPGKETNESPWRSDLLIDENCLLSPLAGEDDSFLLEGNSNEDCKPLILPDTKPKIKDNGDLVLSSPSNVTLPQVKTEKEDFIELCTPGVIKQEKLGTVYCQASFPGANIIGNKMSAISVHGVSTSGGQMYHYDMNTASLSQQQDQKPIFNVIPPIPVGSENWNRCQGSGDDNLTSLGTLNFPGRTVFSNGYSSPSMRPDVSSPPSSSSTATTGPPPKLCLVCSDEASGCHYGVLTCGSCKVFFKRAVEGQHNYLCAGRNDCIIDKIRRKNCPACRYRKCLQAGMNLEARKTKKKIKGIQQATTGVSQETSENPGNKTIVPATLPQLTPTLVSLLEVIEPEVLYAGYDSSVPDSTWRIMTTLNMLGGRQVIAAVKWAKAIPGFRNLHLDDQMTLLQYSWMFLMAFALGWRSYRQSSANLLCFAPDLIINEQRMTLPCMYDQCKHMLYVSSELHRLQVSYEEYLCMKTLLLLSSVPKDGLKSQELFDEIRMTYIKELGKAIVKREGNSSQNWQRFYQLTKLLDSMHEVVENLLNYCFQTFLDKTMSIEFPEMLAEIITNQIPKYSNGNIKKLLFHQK
Peroxisome proliferator-activated receptor delta (Homo sapiens), sequence (Q03181 whole entry, looked up): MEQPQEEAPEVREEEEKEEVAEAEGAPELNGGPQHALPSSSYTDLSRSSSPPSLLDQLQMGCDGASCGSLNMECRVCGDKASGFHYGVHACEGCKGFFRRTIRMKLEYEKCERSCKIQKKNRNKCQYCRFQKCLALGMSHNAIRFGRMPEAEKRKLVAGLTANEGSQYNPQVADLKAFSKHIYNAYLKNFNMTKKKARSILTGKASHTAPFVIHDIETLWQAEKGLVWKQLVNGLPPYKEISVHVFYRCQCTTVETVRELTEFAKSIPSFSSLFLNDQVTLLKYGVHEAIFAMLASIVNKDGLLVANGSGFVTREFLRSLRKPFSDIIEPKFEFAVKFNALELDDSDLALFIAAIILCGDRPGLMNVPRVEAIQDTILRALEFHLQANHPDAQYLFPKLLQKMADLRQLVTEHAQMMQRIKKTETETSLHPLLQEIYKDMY
Bile acid receptor (Homo sapiens), sequence (Q96RI1 whole entry, looked up): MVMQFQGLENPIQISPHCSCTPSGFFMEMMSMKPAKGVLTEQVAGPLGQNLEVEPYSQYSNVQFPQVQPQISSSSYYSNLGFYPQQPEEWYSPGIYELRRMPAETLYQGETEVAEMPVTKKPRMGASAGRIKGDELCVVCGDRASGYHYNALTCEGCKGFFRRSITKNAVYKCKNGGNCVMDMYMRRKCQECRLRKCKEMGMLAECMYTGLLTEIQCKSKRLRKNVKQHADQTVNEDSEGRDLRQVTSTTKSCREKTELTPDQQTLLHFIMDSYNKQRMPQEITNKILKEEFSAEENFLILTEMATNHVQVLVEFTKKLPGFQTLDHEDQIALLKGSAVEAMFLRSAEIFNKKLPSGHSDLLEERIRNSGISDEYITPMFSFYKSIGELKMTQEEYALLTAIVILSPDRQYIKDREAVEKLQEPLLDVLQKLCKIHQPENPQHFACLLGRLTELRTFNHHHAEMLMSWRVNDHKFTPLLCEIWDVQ
Estrogen receptor (Homo sapiens), sequence (P03372 whole entry, looked up): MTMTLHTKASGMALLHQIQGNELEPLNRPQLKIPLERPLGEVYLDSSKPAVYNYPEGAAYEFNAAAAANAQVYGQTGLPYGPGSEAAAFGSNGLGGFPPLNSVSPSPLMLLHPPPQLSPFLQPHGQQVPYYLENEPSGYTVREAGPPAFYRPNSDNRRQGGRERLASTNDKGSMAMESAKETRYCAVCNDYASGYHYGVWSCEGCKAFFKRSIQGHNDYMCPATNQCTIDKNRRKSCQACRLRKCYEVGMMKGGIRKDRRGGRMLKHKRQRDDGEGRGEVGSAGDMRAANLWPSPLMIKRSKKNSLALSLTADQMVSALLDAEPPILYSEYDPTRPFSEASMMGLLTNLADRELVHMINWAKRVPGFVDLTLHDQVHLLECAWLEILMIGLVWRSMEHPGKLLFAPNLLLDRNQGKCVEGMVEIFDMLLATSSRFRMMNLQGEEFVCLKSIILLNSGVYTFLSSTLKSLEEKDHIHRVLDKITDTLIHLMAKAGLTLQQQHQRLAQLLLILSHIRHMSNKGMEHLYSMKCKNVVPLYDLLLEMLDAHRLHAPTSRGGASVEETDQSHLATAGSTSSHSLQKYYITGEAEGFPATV

CC(C)NCC(O)COc1ccccc1-n1cccc1 (stereo unspecified)
Potency [1]: inactive

O=C(OC1C[C@@H]2CC3C[C@H](C1)N2CC3=O)c1c[nH]c2ccccc12 (stereo partly specified)
Potency [1]: inactive

CC(C)(C)CC(C)(C)c1ccc(OCCO)cc1
Potency [1]: inactive | Potency [2]: inactive | Potency [3]: inactive | activation [4]: -21% (inactive) | activation [5]: 12% (inactive) | outcome [6]: inactive | outcome [7]: inactive | outcome [8]: inactive | max response [9]: 19.7% | outcome [10]: inactive

N[C@H](CC(=O)O)C(=O)O
Potency [1]: inactive | outcome [11]: inactive

C[C@H]1O[C@@H](O[C@H]2[C@@H](O)C[C@H](O[C@H]3[C@@H](O)C[C@H](O[C@H]4CC[C@@]5(C)[C@H](CC[C@@H]6[C@@H]5C[C@@H](O)[C@]5(C)[C@@H](C7=CC(=O)OC7)CC[C@]65O)C4)O[C@@H]3C)O[C@@H]2C)C[C@H](O)[C@@H]1O
Potency [1]: inactive | outcome [11]: inactive | activation [5]: -7.98% (inactive) | Potency [12]: 1 µM (active) and 562 nM (active) | outcome [8]: inactive

COC(=O)c1ccccc1O
Potency [1]: inactive | Potency [2]: inactive | Potency [3]: inactive | max response [13]: -8.84% and 15.6% | outcome [14]: inactive | outcome [8]: inactive | max response [9]: -1.26% and -12.6% | outcome [10]: inactive

C[C@@](Cc1ccc(O)c(O)c1)(NN)C(=O)O
Potency [1]: inactive | outcome [11]: inactive

NCCO/C=C/[C@H](N)C(=O)O
Potency [1]: inactive | Potency [2]: inactive | Potency [3]: inactive | outcome [15]: inactive | activation [5]: -5.2% (inactive) | Potency [12]: inactive | max response [13]: -3.12% | outcome [14]: inactive | outcome [6]: inactive | outcome [7]: inactive | max response [9]: -3.57% | outcome [10]: inactive

c1ccc2ccccc2c1
Potency [1]: inactive | Potency [2]: inactive | Potency [3]: inactive | outcome [15]: inactive | max response [13]: -2.63% and 30.7% | outcome [14]: inactive | outcome [6]: inactive | outcome [7]: inactive | outcome [8]: inactive | max response [9]: -8.1% and -18.9% | outcome [10]: inactive

CC(=O)Oc1cccc2c1C(=O)c1c(OC(C)=O)cc(C(=O)O)cc1C2=O
Potency [1]: inactive

O=C(/C=C/c1cccc(F)c1)NC1CC1
Potency [1]: inactive

OCc1ccccc1
Potency [1]: inactive | Potency [2]: inactive | Potency [3]: inactive | activation [4]: -14.4% (inactive) | outcome [16]: inactive | activation [5]: -0.651% (inactive) | Potency [12]: inactive | outcome [6]: inactive | outcome [7]: inactive | outcome [8]: inactive | max response [9]: -12.3% | outcome [10]: inactive

Cc1cc(-c2ccc(N=Nc3ccc4c(S(=O)(=O)O)cc(S(=O)(=O)O)c(N)c4c3O)c(C)c2)ccc1N=Nc1ccc2c(S(=O)(=O)O)cc(S(=O)(=O)O)c(N)c2c1O
Potency [1]: 11.2 µM (active) and 25.1 µM (active) | outcome [11]: inactive

Cc1ncc(C[n+]2csc(CCOP(=O)(O)OP(=O)(O)O)c2C)c(N)n1
Potency [1]: inactive

CCN(CC)C(=O)c1cccnc1
Potency [1]: inactive

OCC(O)CO
Potency [1]: inactive | Potency [2]: inactive | Potency [3]: inactive | outcome [15]: inactive | activation [5]: 2.41% (inactive) and -1.45% (inactive) | Potency [12]: inactive | max response [13]: -8.63% | outcome [14]: inactive | outcome [6]: inactive | outcome [7]: inactive | outcome [8]: inactive | max response [9]: -13.7% and 0.479% | outcome [10]: inactive

CC(C)O
Potency [1]: inactive | Potency [2]: inactive | Potency [3]: inactive | outcome [15]: inactive | max response [13]: 15.2% | outcome [14]: inactive | outcome [6]: inactive | outcome [8]: inactive | max response [9]: -10.8% | outcome [10]: inactive

C=C(C)C1CC=C(C)CC1 (stereo unspecified)
Potency [1]: inactive | Potency [2]: inactive | Potency [3]: inactive | activation [5]: -1.86% (inactive) and -2.03% (inactive) | Potency [12]: inactive | outcome [8]: inactive | max response [9]: 2.14% | outcome [10]: inactive

Cc1ccc(S(=O)(=O)O)cc1C
Potency [1]: inactive | Potency [2]: inactive | Potency [3]: inactive | activation [5]: 2.36% (inactive) | Potency [12]: inactive | max response [13]: -12.1% | outcome [14]: inactive | outcome [6]: inactive | outcome [8]: inactive | max response [9]: -1.2% | outcome [10]: inactive

CCCCC(CC)COS(=O)(=O)O (stereo unspecified)
Potency [1]: inactive | Potency [2]: inactive | Potency [3]: inactive | outcome [15]: inactive | max response [13]: -7.66% | outcome [14]: inactive | outcome [8]: inactive | max response [9]: -9.2% | outcome [10]: inactive

FCOC(C(F)(F)F)C(F)(F)F
Potency [1]: inactive

NCCN
Potency [1]: inactive | Potency [2]: inactive | Potency [3]: 199 nM (active) | max response [13]: 42.1% | outcome [14]: inactive | outcome [6]: inactive | outcome [7]: inactive | outcome [8]: inactive | max response [9]: -12.8% | outcome [10]: inactive

O=[n+]1ccn([O-])c2ccccc21
Potency [1]: inactive

CN(C)CCCSc1ccccc1NC(=O)/C=C/c1ccccc1
Potency [1]: inactive

O=C(NCCNCC(O)COc1ccc(O)cc1)N1CCOCC1 (stereo unspecified)
Potency [1]: inactive

OCl
Potency [1]: inactive | Potency [2]: inactive | Potency [3]: inactive | outcome [15]: inactive | activation [5]: -3.26% (inactive) | max response [13]: -10.3% | outcome [14]: inactive | outcome [6]: inactive | outcome [8]: inactive | max response [9]: -6.54% | outcome [10]: inactive

CC(=O)Oc1cc(C(F)(F)F)ccc1C(=O)O
Potency [1]: inactive

OCCOCCOCCO
Potency [1]: inactive | Potency [2]: inactive | Potency [3]: inactive | outcome [16]: inactive | activation [5]: -3.1% (inactive) and -7.85% (inactive) | Potency [12]: inactive | outcome [6]: inactive | outcome [7]: inactive | outcome [8]: inactive | max response [9]: -8.79% and -11.6% | outcome [10]: inactive

C[C@]12CCC(=O)C[C@@H]1CC[C@@H]1[C@@H]2CC[C@]2(C)C=CC[C@@H]12
Potency [1]: inactive

OB(O)O
Potency [1]: inactive | Potency [2]: inactive | outcome [15]: inactive | activation [5]: -3.94% (inactive) and -21.4% (inactive) | Potency [12]: inactive | max response [13]: 1.13% | outcome [14]: inactive | outcome [6]: inactive | outcome [7]: inactive | outcome [8]: inactive | max response [9]: -5.98% and -1.26% | outcome [10]: inactive
